# Experimental data as given in PubChem BioAssay (NCI).
# About 79,000 compounds went through this panel and 15% of them were active in at least one assay; those are over-represented in the sample as a whole. A number with no mark means an inactive call. No stated cut-off is given here; in the data, active means growth inhibition above about 70%; inactive means the rest. Where a SMILES comes first, the peptide text is derived from it. The star is where a group is joined. Cbz = O=C(OCc1ccccc1)*
# Assay: NCI Yeast Anticancer Drug Screen. Data for the rad50 strain (AID 155);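 further: 0% = growth of vehicle-only cultures of the same strain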
# Settings: S. cerevisiae rad50 strain growth inhibition; at 50.0 µM; active compounds read high
# Method in brief: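 Inhibition values express reduced yeast growth in compound-treated cultures relative to vehicle-treated controls.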
row,Compound,growth inhibition [%]
1,CC(=O)/C(C)=C\C1C(C)=CCCC1(C)C (centres undefined),-4.5
2,CCN(CC)c1ccc2c(c1)C(O)c1ccccc1-2 (centres undefined),-3.75
3,CCN(CC)CCN(C)C(O)(C(=O)c1ccccc1)C1CCCC1 (centres undefined),8.9
4,C/C(Cc1ccccc1)=N\NS(=O)(=O)c1ccc(C)cc1,44.4
5,O=C1C(=S)Nc2cccc(F)c21,38
6,CCOC(=O)NC(=Cc1ccccn1)c1ccc(Cl)cc1 (mixture of isomers),7.7
7,O=C(Nc1cccc2ccccc12)OC1CCCC1,1.2
8,CCCCCCC(C)C(C#N)C(=O)OCC (centres undefined),-11.8
9,CCCCNc1ccc([N+](=O)[O-])cc1[N+](=O)[O-],16.2
10,CCCCOC(=O)C1(C(=O)OCCCC)CC1,14.8
11,C1CSCCSCCSCCS1,-1.15
12,CCN(CC)C(=N)N,-11.6
13,CC=C/C=C/[C@@H]1O[C@](O)([C@H](CC)C(=O)NC/C=C/C=C(\C)[C@@H](OC)[C@@H](C)[C@@H]2O[C@H](/C=C/C=C/C=C(\C)C(=O)c3c(O)cc[nH]c3=O)[C@H](O)[C@@H]2O)[C@H](O)[C@H](O)C1(C)C,35.2
14,CCOC(=O)C(/C(=N\NC(=O)OC)C(=O)Nc1cc(OC)ccc1OC)c1cnc2ccccc2n1 (centres undefined),-6.15
15,[Cl][Pt+2][Cl].[NH-]C(CO)C([NH-])CO (centres undefined),32.4
16,Cn1nc(-c2ccccc2)c(C(=O)/C=C/c2ccc(F)cc2)c(N2CCCCC2)c1=O,2.55
17,NC(=O)c1ccc2c(ccc3ccccc32)c1,48.5
18,CC12CCC(=O)C=C1CCC1C2C(=O)CC2(C)C1CCC2(O)C(=O)Cn1c(=O)[nH]cc(F)c1=O (centres undefined),5.95
19,COC12OCCN(C)C1=CC(=O)C1N=NCC12 (centres undefined),5.75
20,O=C(N/N=C/c1ccccc1)c1c(F)c(F)c(F)c(F)c1F,-27.6
21,O=C/C=C/N=c1ccn(O)cc1,8.65
22,COC(=O)CCCC(NC(=O)c1ccc([N+](=O)[O-])cc1)C(=O)OC (centres undefined),19.1
23,O=[N+]([O-])c1ccc(N/N=C2\C=CCCC2)c([N+](=O)[O-])c1,-0.95
24,CCCCCCCNC1=C(O)c2ccccc2C(=O)C1=O,-11.4

# Assay: NCI Yeast Anticancer Drug Screen. Data for the mec2-1 strain (AID 157)
# Settings: S. cerevisiae mec2-1 strain, at 50.0 µM, active compounds read high
# Method in brief: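 Strain: mec2-1 (DNA repair/cell cycle alteration). Compound exposure, then growth measured; inhibition expressed relative to vehicle.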
row,Compound,growth inhibition [%]
1,O=C1c2ccccc2Cc2ccccc21,7.75
2,O=[N+]([O-])C(C(Cl)=C(Cl)Cl)=C(N1CCCCC1)N1CCCCC1,-19.5
3,CC1(C)C=Cc2c(cc(O)c3c(=O)c4cc(Cl)ccc4[nH]c23)O1,-42.4
4,CC(O)(C(=O)O)C(NC(=O)c1ccccc1)C(=O)O (centres undefined),6.2
5,CC(C)COC(=O)c1cc(O)[nH]c(=O)c1,-7.8
6,CCOC(=O)CCC(NC(=O)C(CCC(=O)O)NC(=O)OCc1ccccc1)C(=O)OCC (stereo not drawn) (Cbz-Glu-Glu(OEt)-OEt; configuration not given here),-6.25
7,NC(C(=O)O)C1C=CCCC1 (centres undefined),-3.4
8,CC1(C)OC(=O)ON(Cc2ccccc2)C1=O,-2.85
9,CCOC(=O)C1=C(C(=O)c2ccc(OC)cc2)C(c2ccc(OC)c(OC)c2)C(C(=O)c2ccc(OC)cc2)=C(C(=O)OCC)N1,-20
10,CN1CCc2sccc2C(c2ccccc2)O1 (centres undefined),16.1
11,COc1ccc(N2C(=O)/C(=C\c3ccc(N(CCC#N)CCC#N)cc3)N=C2COc2ccccc2)cc1,-2.2
12,CCCC(C)C1(CC)NC(C)(C)CC(C)O1 (centres undefined),0.8
13,CC(C)COP(C)(=O)C(N)(C(F)(F)F)C(F)(F)F (centres undefined),8
14,N#CC1C(=O)NC(=O)C(C#N)C12CCCC2 (centres undefined),-9.2
15,O=c1oc2ccccc2c(O)c1[N+](=O)[O-],-11.2
16,O=C1O[C@@H]2C3COC(O)[C@](O)(O3)[C@@H]2/C1=C\c1ccc(O)cc1 (some centres undefined),10.4
17,CC(=O)/C(C)=C\C1C(C)=CCCC1(C)C (centres undefined),-33.4
18,CCN(CC)c1ccc2c(c1)C(O)c1ccccc1-2 (centres undefined),-20.4
19,CCN(CC)CCN(C)C(O)(C(=O)c1ccccc1)C1CCCC1 (centres undefined),15.2
20,C/C(Cc1ccccc1)=N\NS(=O)(=O)c1ccc(C)cc1,-2.15

row,Compound,growth inhibition [%]
1,O=C1C(=S)Nc2cccc(F)c21,45
2,CCOC(=O)NC(=Cc1ccccn1)c1ccc(Cl)cc1 (mixture of isomers),-3.1
3,O=C(Nc1cccc2ccccc12)OC1CCCC1,-12.4
4,CCCCCCC(C)C(C#N)C(=O)OCC (centres undefined),-11.8
5,CCCCNc1ccc([N+](=O)[O-])cc1[N+](=O)[O-],-15.4
6,CCCCOC(=O)C1(C(=O)OCCCC)CC1,-7.6
7,C1CSCCSCCSCCS1,-2.55
8,CCN(CC)C(=N)N,-1.55
9,CC=C/C=C/[C@@H]1O[C@](O)([C@H](CC)C(=O)NC/C=C/C=C(\C)[C@@H](OC)[C@@H](C)[C@@H]2O[C@H](/C=C/C=C/C=C(\C)C(=O)c3c(O)cc[nH]c3=O)[C@H](O)[C@@H]2O)[C@H](O)[C@H](O)C1(C)C,18.9
10,CCOC(=O)C(/C(=N\NC(=O)OC)C(=O)Nc1cc(OC)ccc1OC)c1cnc2ccccc2n1 (centres undefined),-2.75
11,[Cl][Pt+2][Cl].[NH-]C(CO)C([NH-])CO (centres undefined),-47.9
12,Cn1nc(-c2ccccc2)c(C(=O)/C=C/c2ccc(F)cc2)c(N2CCCCC2)c1=O,8.55
13,NC(=O)c1ccc2c(ccc3ccccc32)c1,4.75
14,CC12CCC(=O)C=C1CCC1C2C(=O)CC2(C)C1CCC2(O)C(=O)Cn1c(=O)[nH]cc(F)c1=O (centres undefined),-5.8
15,COC12OCCN(C)C1=CC(=O)C1N=NCC12 (centres undefined),1.35
16,O=C(N/N=C/c1ccccc1)c1c(F)c(F)c(F)c(F)c1F,9
17,O=C/C=C/N=c1ccn(O)cc1,3.45
18,COC(=O)CCCC(NC(=O)c1ccc([N+](=O)[O-])cc1)C(=O)OC (centres undefined),-9.45
19,O=[N+]([O-])c1ccc(N/N=C2\C=CCCC2)c([N+](=O)[O-])c1,-11.9
20,CCCCCCCNC1=C(O)c2ccccc2C(=O)C1=O,15.8
